From PubChem BioAssay AID651956 (Broad Institute, 2012) come the findings set out here.

Entries with a potency or affinity are not part of this list. Results filed as inconclusive are left out. Values without a mark were called inactive.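 The calls were made as follows: active = in every test run, a fitted half-maximal concentration for signal decrease at or below twice the highest tested concentration; inconclusive = runs disagree, flat 30 to 70% decrease, or poor fit; inactive = the rest.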

The test is described as follows: miR-122 activators in hepatoma reporter cells, dose response, cell-based, Huh7 psiCHECK-miR122, Renilla luciferase, cherry-picked (AID 651956).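 Also: Renilla luciferase from a miR-122 sensor reporter so lower signal means miR-122 activation; 0% = median neutral control wells and -100% = median positive control wells.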 Particulars: 48 h; series mostly up to 35 µM; activity change, negative = signal decrease: at the top concentration.
In the case of `CNC(=O)C[C@H]1CC[C@H]2[C@H](COc3ccc(NC(=O)c4cccc(OC)c4)cc3C(=O)N2C)O1`, the “activity change, negative = signal decrease” value was 16.2%. With `CC(C)Oc1ccc(CNCCC2(C(C)C)CCOC(C)(C)C2)cc1` (centres undefined), the “activity change, negative = signal decrease” value is 186%. As to `COCC(=O)NC[C@@H]1[C@H](c2ccc(C3=CCCC3)cc2)[C@@H](CO)N1C(=O)C1CC1`, the “activity change, negative = signal decrease” value was 100%. As to `COc1ccc(C#Cc2ccc3c(c2)O[C@@H](CN(C)C(=O)CN2CCOCC2)[C@@H](C)CN([C@H](C)CO)S3(=O)=O)cc1`, the “activity change, negative = signal decrease” value was 14.7%. In the case of `Cc1ccc(C(=O)n2nc(-c3ccccc3)nc2NCc2ccco2)cc1`, the “activity change, negative = signal decrease” value is 64.8%.

Turning to `C[C@@H]1CN([C@H](C)CO)S(=O)(=O)c2ccc(C3=CCCCC3)cc2O[C@@H]1CN(C)C(=O)Nc1ccc2c(c1)OCO2`, the “activity change, negative = signal decrease” value is -88.8%. For the molecule `CCC(=O)NC[C@H]1[C@H](c2ccc(C3=CCCC3)cc2)[C@H](CO)N1C(C)=O`, the “activity change, negative = signal decrease” value is -24.8%. In the case of `O=C(NCCCN1CCCC1)c1ccc(CSCc2cccc(Cl)c2)o1`, the “activity change, negative = signal decrease” value is 5.27%. With `O=C(N[C@H]1CC[C@H](CCn2cc(C3(O)CCCC3)nn2)O[C@H]1CO)c1ccccc1F` the figure was -22.4%; with `Cc1ccc(-c2ccc3c(c2)O[C@H](CN(C)C(=O)CC2CC2)[C@H](C)CN([C@@H](C)CO)S3(=O)=O)cc1`, -108%.

Consider `CCC(=O)N1[C@H](CO)[C@@H](c2ccccc2)[C@H]1CN(C(C)C)S(C)(=O)=O`, for which the “activity change, negative = signal decrease” value was -18.1%. In the case of `C/C=C/c1ccc([C@H]2[C@@H](CO)N(Cc3ccccn3)[C@H]2CNC(C)=O)cc1` it was -24.4%; in that of `CN(C)CCNc1nc2sc3c(c2c(=O)n1CCc1ccccc1)CCCCC3`, 70.4%; in that of `COc1ccccc1CNc1nc(Nc2ccccc2Cl)c2sccc2n1`, 21.4%.

As to `COCCNC(=O)C[C@H]1CC[C@@H]2[C@H](COc3ccc(NC(=O)c4cnccn4)cc3C(=O)N2C)O1`, the “activity change, negative = signal decrease” value was 42% [at 30 µM]. In the case of `CC(C)NC(=O)N1[C@H](CO)[C@@H](c2ccccc2)[C@@H]1CN(C)C(=O)c1cccnc1`, the “activity change, negative = signal decrease” value is -24.5%. In the case of `CC(C)C(=O)Nc1ccc2c(c1)C(=O)N(C)[C@H]1CC[C@@H](CC(=O)NCc3ccccc3F)O[C@H]1CO2`, the “activity change, negative = signal decrease” value was 64.2%. Regarding `CCOC(=O)C1CN(S(=O)(=O)c2ccccc2)CCN1S(=O)(=O)c1ccccc1` (centres undefined), the “activity change, negative = signal decrease” value was 19.2%. Consider `COc1cc(Cl)cc(/C=N\NC(=O)c2ccc3c(c2)OCO3)c1O`, for which the “activity change, negative = signal decrease” value is 42.6%.

Regarding `O=C(c1cccnc1)N1C[C@H]2[C@@H](c3ccccc31)[C@H](CO)N2C(=O)Nc1ccccc1`, the “activity change, negative = signal decrease” value is -24.8%. For `COCC(=O)N(C[C@@H]1N[C@H](CO)[C@H]1c1ccc(C2=CCCC2)cc1)C(C)C`, the “activity change, negative = signal decrease” value was 75.5%.

In the case of `COCC(=O)Nc1ccc2c(c1)C(=O)N(C)[C@@H]1CC[C@@H](CC(=O)NC3CCCC3)O[C@@H]1CO2`, the “activity change, negative = signal decrease” value is 13.2%. In the case of `CN1C(=O)c2cc(NC(=O)c3ccc(C(F)(F)F)cc3)ccc2OC[C@@H]2O[C@@H](CC(=O)NCc3ccc4c(c3)OCO4)CC[C@H]21` it was 90.6%; in that of `C/C=C/c1ccc([C@H]2[C@@H](CO)N(Cc3ccccn3)[C@@H]2CNC(=O)CC)cc1`, -23.6% [at 30 µM].
